Results on 9 compounds are retold here after PubChem BioAssay (NCI).

Molecules are shown by their SMILES. About 83,000 compounds went through this panel and 20% of them were active in at least one assay; those are over-represented in the sample as a whole.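 Negative percent growth values reflect cell death: -40 means 40% of the cells present at the start died, and -100 means all died.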 Values without a mark were called inactive. Active and inactive are the calls of the source. Rule for the calls: active = growth percent below 10; inactive = the rest.

Test in all cases: NCI-60 one-dose screen, 48 h (100 = growth as untreated, 0 = no growth, -100 = all killed)
The test system of one assay is HT29 colon. To be noted: 10 µM unless noted.
In a further assay the test system is SNB-75 CNS. As to conditions: 10 µM unless noted.
A further assay has as its system SNB-19 CNS. To be noted: 10 µM unless noted.
In the next assay the test system is U251 CNS. As to conditions: 10 µM unless noted.
The subject of the next assay is PC-3 prostate. To be noted: 10 µM unless noted.
A further assay concerns SK-MEL-5 melanoma. As to conditions: 10 µM unless noted.
The next assay relates to UACC-62 melanoma. As to conditions: 10 µM unless noted.
The next assay has as its system LOX IMVI melanoma. To be noted: 10 µM.
A further assay relates to SK-MEL-28 melanoma. As to conditions: 10 µM unless noted.
In the next assay the test system is SK-MEL-2 melanoma. To be noted: 10 µM unless noted.
For the next assay, the system named is SN12C renal. To be noted: 10 µM unless noted.
The test system of the next assay is UO-31 renal. To be noted: 10 µM unless noted.
The next assay relates to TK-10 renal. To be noted: 10 µM unless noted.
The next assay deals with ACHN renal. As to conditions: 10 µM unless noted.
The next assay deals with CAKI-1 renal. As to conditions: 10 µM unless noted.
In a further assay the test system is A498 renal. To be noted: 10 µM unless noted.
In a further assay the test system is CCRF-CEM leukemia. As to conditions: 10 µM unless noted.
The next assay deals with MOLT-4 leukemia. To be noted: 10 µM unless noted.
Another assay relates to HCT-15 colon. As to conditions: 10 µM unless noted.
The subject of the next assay is EKVX NSCLC. As to conditions: 10 µM unless noted.

Regarding `C/C(=N\NC(=S)N1CC2CCC(CC2)C1)c1ccccn1`, the growth in the assay on HT29 colon was 6.46% (active); in the assay on SNB-75 CNS it was 33.8%; with SNB-19 CNS, 11.7%; with U251 CNS, 5.52% (active); in the assay with PC-3 prostate, -4.47% (active); in the assay with SK-MEL-5 melanoma, -68.3% (active). For the same compound, the growth with UACC-62 melanoma is -36.7% (active); in the assay on LOX IMVI melanoma, 4.04% (active); with SK-MEL-28 melanoma, 37.9%; in the assay on SK-MEL-2 melanoma it was 13.7%; with SN12C renal, 4.27% (active); in the assay on UO-31 renal, -8.11% (active). Moreover, the growth in the assay with TK-10 renal is 21.6%; in the assay on ACHN renal it was 15.1%; in the assay on CAKI-1 renal, 0.118% (active); in the assay on A498 renal, -12.4% (active); in the assay with CCRF-CEM leukemia, 3.63% (active); in the assay on MOLT-4 leukemia, 3.87% (active).
For `O=C(c1ccccc1)C(O)C(Br)(CBr)c1ccccc1` (stereo not drawn), the growth is 86.5% in the assay on HCT-15 colon; 99.5% in the assay on SNB-75 CNS; 90.5% in the assay with SNB-19 CNS; 81.7% in the assay with U251 CNS; 70.2% in the assay on PC-3 prostate; 85.6% with SK-MEL-5 melanoma. Besides, the growth in the assay with UACC-62 melanoma was 65.3%; with LOX IMVI melanoma it was 46.6%; with SK-MEL-28 melanoma, 101%; in the assay on SN12C renal it was 91.6%; with UO-31 renal, 96.3%; with TK-10 renal, 87.6%. Also, the growth was 93.2% in the assay with ACHN renal, 102% in the assay on CAKI-1 renal, 50% with CCRF-CEM leukemia and 75.1% with MOLT-4 leukemia.
Regarding `CC(=O)N1CC(=O)NC1=S`, the growth in the assay with HCT-15 colon is 99.9%; in the assay on HT29 colon, 106%; in the assay on U251 CNS it was 94.8%; in the assay on PC-3 prostate, 97.9%; in the assay with SK-MEL-5 melanoma it was 103%; in the assay with UACC-62 melanoma, 96.1%. The growth in the assay with LOX IMVI melanoma was 98.5%; in the assay on SK-MEL-28 melanoma, 108%; with SK-MEL-2 melanoma, 105%; in the assay with EKVX NSCLC, 94%; in the assay on SN12C renal it was 100%; in the assay on UO-31 renal, 86.1%. Besides, the growth in the assay with TK-10 renal was 102%; in the assay on ACHN renal, 103%; in the assay with CAKI-1 renal, 93%; in the assay with CCRF-CEM leukemia, 105%; in the assay on MOLT-4 leukemia, 104%.
On to `Oc1c(Cl)cc(Cl)cc1C=NCC1CCC(CN=Cc2cc(Cl)cc(Cl)c2O)CC1` (stereo not drawn), for which the growth was 103% with HT29 colon; 66.9% in the assay on SNB-75 CNS; 79.8% with SNB-19 CNS; 83% with U251 CNS; 77.6% in the assay with PC-3 prostate; 94.4% in the assay with SK-MEL-5 melanoma. In addition, the growth with UACC-62 melanoma was 97.7%; in the assay with LOX IMVI melanoma, 69.6%; with SK-MEL-28 melanoma, 89.2%; in the assay on SN12C renal it was 86.3%; in the assay with UO-31 renal it was 45.8%; in the assay with ACHN renal, 101%. Moreover, the growth with CAKI-1 renal was 91.7%; with A498 renal, 113%; in the assay on CCRF-CEM leukemia, 59%; in the assay on MOLT-4 leukemia, 78.1%.
Take `O=C(CBr)c1ccc(OC(=O)c2ccccc2)cc1`: the growth was 115% in the assay on HT29 colon; 96.5% in the assay on SNB-75 CNS; 112% with SNB-19 CNS; 95.5% in the assay with U251 CNS; 101% in the assay with PC-3 prostate; 107% in the assay with SK-MEL-5 melanoma. Moreover, the growth was 107% with UACC-62 melanoma; 73.3% in the assay on LOX IMVI melanoma; 112% in the assay on SK-MEL-28 melanoma; 111% with SK-MEL-2 melanoma; 118% in the assay with EKVX NSCLC; 103% in the assay with SN12C renal. Also, the growth in the assay with TK-10 renal was 117%; with ACHN renal, 97.5%; with CAKI-1 renal, 100%; in the assay on A498 renal it was 74.4%; in the assay with CCRF-CEM leukemia, 67.6%; in the assay with MOLT-4 leukemia, 95.3%.
As to `Nc1nc(N)c2cc(Sc3cccc(C(F)(F)F)c3)ccc2n1`, the growth with HT29 colon was 14.5%; in the assay on SNB-75 CNS, 42.7%; in the assay on SNB-19 CNS it was 34.6%; in the assay with U251 CNS, 19.2%; in the assay with PC-3 prostate, 28.3%; in the assay on SK-MEL-5 melanoma, 21.4%. In addition, the growth with UACC-62 melanoma is 30.3%; in the assay with LOX IMVI melanoma, 17.4%; with SK-MEL-28 melanoma, 58.4%; with SK-MEL-2 melanoma, 68.5%; with EKVX NSCLC, 23.7%; in the assay on SN12C renal, 26.5%. Further, the growth in the assay on UO-31 renal is 21.3%; in the assay on ACHN renal it was 26.6%; with CAKI-1 renal, 9.5% (active); with A498 renal it was 54%; in the assay on CCRF-CEM leukemia, 33.2%; in the assay on MOLT-4 leukemia, 14.3%.
Consider `COc1cc(/C=C/c2ccnc3ccccc23)cc(OC)c1OC`, for which the growth was 32.5% with HCT-15 colon; 11.8% in the assay with HT29 colon; 33.2% in the assay with U251 CNS; 56.1% in the assay with PC-3 prostate; 3.09% (active) with SK-MEL-5 melanoma; 38.2% in the assay with UACC-62 melanoma. Besides, the growth is 26.1% in the assay with LOX IMVI melanoma; 34% with SK-MEL-28 melanoma; 12.2% in the assay with SK-MEL-2 melanoma; 31% in the assay on SN12C renal; 37% with UO-31 renal; 70.1% with TK-10 renal. The growth in the assay with ACHN renal was 54.7%; in the assay with CAKI-1 renal, 24.3%; in the assay on A498 renal, 18%; in the assay on CCRF-CEM leukemia it was 43.5%; in the assay on MOLT-4 leukemia, 14.9%.
As for `CC(=O)c1c(O)c(C)c(O)c2c1OC1=CC(=O)C(C(C)=O)C(=O)C12C` (stereo not drawn), the growth is 84.4% with HCT-15 colon; 96.9% in the assay with SNB-19 CNS; 74.9% in the assay with U251 CNS; 45.3% with PC-3 prostate; 90.9% with SK-MEL-5 melanoma; 62.8% in the assay on UACC-62 melanoma. The growth in the assay on SK-MEL-28 melanoma is 84.4%; in the assay on SK-MEL-2 melanoma, 83.7%; in the assay on EKVX NSCLC it was 51.9%; in the assay on SN12C renal, 143%; with UO-31 renal, 58.7%; in the assay with TK-10 renal it was 103%. Moreover, the growth in the assay with ACHN renal was 89%; with CAKI-1 renal, 74.2%; in the assay with A498 renal, 76.3%; in the assay on MOLT-4 leukemia, 71.9%.
As to `CC1(C)OC2C(COC(c3ccccc3)(c3ccccc3)c3ccccc3)OC(c3c[nH]c4c(N)ncnc34)C2O1` (stereo not drawn), the growth was 55.3% with HCT-15 colon; 46.4% with HT29 colon; 25% with PC-3 prostate; 60.8% in the assay with SK-MEL-5 melanoma; 65.2% with UACC-62 melanoma; 54.8% with LOX IMVI melanoma. Also, the growth with SK-MEL-28 melanoma was 66.8%; in the assay with SK-MEL-2 melanoma, 69.8%; in the assay on EKVX NSCLC, 55.3%; in the assay with SN12C renal, 50.1%; in the assay on UO-31 renal, 58.3%; with TK-10 renal, 84.2%. The growth in the assay with ACHN renal was 52.2%; with CAKI-1 renal, 56.6%; in the assay with A498 renal it was 74.7%; with CCRF-CEM leukemia, 36.3%; in the assay with MOLT-4 leukemia, -7.93% (active).
